Experimental data: PubChem BioAssay AID1347426 (Functional Genomics Laboratory (NCATS/FGL), 2020)
In all, about 31,000 sequences went through this assay and about 1,400 (4.5%) were called active. This excerpt belongs to a sample that is enriched for actives. Values without a mark were called inactive.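 The calls were made as follows: active = median seed-adjusted z-score above 1 or below -1; inactive = the rest.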

Test: Novel Modifiers of Survival Motor Neuron (SMN) Protein: Gene Identification via Genome-wide siRNA Screen;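 also: luminescence tracks full-length SMN protein made from the SMN2 reporter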
Settings: HEK293T SMN2-luciferase reporter, siRNA knockdown, 72 h; actives lie on both sides
In short: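 Luciferase signal, proportional to full-length SMN made from an SMN2 cDNA reporter in stable HEK293T cells, was read 72 h after siRNA reverse transfection. Values were expressed as MAD scores after non-targeting-control normalization and log10 conversion; seed analysis flagged off-targets.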

| Sequence | median seed-adjusted z-score |
| --- | --- |
| AGACCAACCCUGGUACUUUTT against SRMS | -1.58 (active) |
| GCAUCGGCAUCUUCACGCUTT against FZD5 | -0.129 |
| CCUCCGGAACAAGAACUAATT against ZNF397 | -0.107 |
| CACUUACCAAGGAUACCAATT against PHC2 | 0.177 |
| GCUCAUCGUGGGUCUCCUATT against POR | 0.189 |
| GAAAAUGUGGGAUCAAGAATT against COQ7 | 0.159 |
| GGAGUGCACGAGACAUUCATT against FAH | -0.0836 |
| GACUUGUGAUACAAGCGUATT against RAD23B | 0.639 |
| GCUCUCAUAUCAUUCCAUUTT against PPIL5 | 0 |
| CAAGGUCAUUAAUAAGGAUTT against CST5 | 0.466 |
| AGAUGAGCCUAUACAGCGATT against TRIM9 | -0.437 |
| GGAACUCUUUGCUGAAUUUTT against THOC4 | -1.54 (active) |
| CACUUACGGUGUGAAAGGATT against SOX5 | 0.123 |
| AAGGGAAAGUGUACUGGUATT against MMP23B | 0.288 |
| CUCUUUGACCGGUUGCUCATT against EGLN2 | -0.349 |
| GCCUAAUUGCGGAACAUAUTT against ESCO1 | 0.755 |
| CAGGCACAGUUGCCGAUUATT against CD247 | -0.522 |
| CCCACCAUGUUACAAGACATT against POLR2G | -4.19 (active) |
| UGGUGUACACUGUUACUCATT against LOC158381 | 0 |
| GCUUCGGAAUUCAGACAUUTT against NFATC4 | 0 |
| CGAGCCCAAGGAACAUGAATT against NKX2-3 | -0.2 |
| GUUCAUAUGUGACAUCUUUTT against ZFP36L1 | -0.933 |

| Sequence | median seed-adjusted z-score |
| --- | --- |
| GGAAUUGGUUUCAGUCAAATT against RCOR1 | -1.13 (active) |
| CCUGCAGAAUAACCUGAUATT against OPTC | 0.0953 |
| AUAAAUACCUCGGACAUUATT against EIF1AX | 0.878 |
| GGCCUUAGAUGAGUCCCUATT against PABPN1 | -0.757 |
| CGCUUUUCGUUGUAAAUAUTT against NKX2-2 | -0.0805 |
| CGUUAUGCCUGGUCUCCUATT against SPPL3 | 0.652 |
| CAAAGAACCUAUCCGCUUATT against GGA2 | -0.142 |
| GAUGUAAACCCUGAACUAATT against CSRP2 | -0.829 |
| GGGUUUUCAUUCAGAUGAATT against MLL4 | -0.259 |
| ACGUGGAGCUCUUAGACAATT against AP1S1 | -1.04 (active) |
| GGACUUAAGCGACAACGCATT against RANGAP1 | -0.0379 |
| CAAUCCAUGUCAUAGGGAATT against ZNF702 | 0.204 |
| GGGACAUCCGAGAUCCUAATT against LAMB1 | 1.07 (active) |
| UGACCUUUCCUAUCUAUAATT against MCART6 | 0.714 |
| ACAACUUCAUAUCCAGCUUTT against ISLR2 | 0.263 |
| GUUUCUCAGUACUUCCAGATT against APOA2 | -0.297 |
| GCUCGUAGUUGGGAUAACATT against FRAP1 | -1.02 (active) |
| CUCUGUGAAUUUGAAAUCATT against SNED1 | 0.148 |
| GCAGGGUCAUUACGACUCATT against PAX9 | -1.16 (active) |
| CCGCAUAGCUCAUAGGAUATT against SMARCA2 | -0.458 |
| UGAUAUUGCUUAGUCCAUUTT against PRLHR | 0 |
| GGGUUUUUGCGCUUCAAAATT against GALNAC4S-6ST | 0.218 |

| Sequence | median seed-adjusted z-score |
| --- | --- |
| CACCAGACAUCAAAAUCAATT against ATF7 | 0.903 |
| GAUGGAAACAUUGAAUAUATT against GTPBP2 | -0.166 |
| GGUCAUUGUGAAAAGUAGATT against GCLM | 0.0509 |
| GGUUGGUGUUCGAUGAGUATT against ANXA6 | -1.01 (active) |
| GCUGCGUCUCCCUUCCAAATT against GP1BB | -0.711 |
| GGGUGUAACAUGUGCGGAATT against ZNF217 | -0.872 |
| AGUGAGAUUUGAAGAGAUUTT against ADC | -0.157 |
| GGCUCAAUGUGGACUACAATT against HS3ST1 | 1.21 (active) |
| CUAUUAGGUUGACCAAUAATT against OSGEPL1 | -0.708 |
| AAGCUAUUGUGAUCUCUGATT against ZBTB3 | -0.0419 |
| GAUGGAUUCUUGUUCCGUUTT against KCTD16 | 0.00219 |
| GCAGAACUGCUGCUACAGATT against ANKZF1 | 0.176 |
| GGACUAUGUCUGCCUAUGATT against SCN7A | 0 |
| GCCUCUCACAUCUAUGGUATT against ITIH4 | 0.64 |
| GCUUCAUUGAGUACGAGAATT against PUF60 | 2.26 (active) |
| CCAUCAAAAUCGCAGACUUTT against DDR1 | -0.166 |
| GGAUCUCAGUCAAAGGCAUTT against CPZ | -0.0748 |
| GUAUGUCACCUAUCACUGUTT against SLC25A38 | 0 |
| CACUAUCUAUUCCACCUUUTT against HTR1A | 0 |
| ACACGGCAUUAAAAAGCUATT against JRK | -0.624 |
| GAUCUACACUUGGAUGGAUTT against SAP18 | 2.14 (active) |
| GCUUUGUAGAAUUUGCAGATT against TRNAU1AP | 0.52 |

| Sequence | median seed-adjusted z-score |
| --- | --- |
| CCAAUGCAGUGAUUACCGUTT against HSPA1L | -1.27 (active) |
| CCACCUAUUUGCACAAGGATT against POMT2 | -0.614 |
| GCAUGGGAAUCAUUGUGCUTT against PPIL1 | 0.166 |
| UGGUGUCAGUGGAUCGCUATT against GPR101 | -0.265 |
| CCAUGAGUGUGACUCUCAATT against ZNF599 | 0.0896 |
| GGAACAAGUAUUUAGGAAATT against CAPSL | -0.168 |
| GACUCUAUGCUGAUAAUGATT against ADIPOQ | 0.557 |
| GAUCAAUUACGAAAUCUCATT against MED30 | -2.06 (active) |
| GCAAUUACAUGAGCGAGCATT against PLK1 | -2.57 (active) |
| CGAGCUGACUUCAACAGGATT against STC1 | -1.36 (active) |
| GGGAGAAGGUGAGCAGUAUTT against ZYX | 0.273 |
| GCUCUUCGGGAGAAUCUUUTT against CTNNAL1 | 0.229 |
| GAAAUACUGCGGUAUAAAATT against SYTL2 | 0.211 |
| CUACUAUCCUGGUUCUGGATT against PROS1 | 0.436 |
| GGUGAAGGUAGAUCAAAGATT against EIF2AK2 | 0.419 |
| GGAUUGCUUCUGACUCCGATT against ELK3 | -0.16 |
| GGCUAUGCAGGUCCACUGUTT against DDR1 | -0.166 |
| AGUUGUAAAUUUACAAAGATT against UNC119 | 0.171 |
| CGGUCAAUGUUCUAAAGAUTT against CACNG5 | -0.41 |
| GGUCAUGCAGGGUUGGAAATT against ALDH1B1 | 0.105 |
| GGACUCAGACGAGUUUUAUTT against CYP11B1 | -0.199 |
| GGACCGCUACUCUGAGUAUTT against KCNH6 | 0.424 |

| Sequence | median seed-adjusted z-score |
| --- | --- |
| GAUUACCCUUAGAUCAUAUTT against NARG1 | -1.02 (active) |
| GAUCAUCCCUUGUCUCUUUTT against CHRNA6 | 0.21 |
| AGAUGAAACUUCUACUGAATT against POLR2H | -2.74 (active) |
| CAAUGAGUAUGUGACGGAATT against UNC13A | -2.1 (active) |
| GACGACCAAUUAUAGUUUATT against ZRANB1 | -0.347 |
| AGACCGAACUGGUUUCGCUTT against CDKN2C | -0.0789 |
| GCCUUCUUCUUAUGCAAGATT against ACTL6B | 0.0703 |
| GCCCUCCUGUGCAACCAUATT against SPRR2G | 0.358 |
| GCCUUUACCCUUGAAGAAATT against ME3 | 0.166 |
| GGAUAGUUACUGACCGGGATT against NCL | 1.33 (active) |
| CAAGAGUUAUGGUCUGGGATT against GCM1 | 0.0197 |
| GAGCAUGUUUUUACCCUUUTT against MGC17403 | 0.204 |
| AGAGUGGAUUUGUACCAAATT against RAB39B | 0.485 |
| GCUGUGAUCUCAUGGAUCATT against KLHL3 | -0.237 |
| CACUGAUUUUGGAUGCUCUTT against HES1 | -0.262 |
| GACUUGCCCUUACUGCAAATT against RNF175 | 0.127 |
| GACCGGAUAUGGGCUAUAATT against NEK7 | 0 |
| GGAACAAAAGGAUCGAAUATT against CLSTN3 | 0 |
| GCUCCACAGCAUAUGCUCATT against NFIL3 | 0.4 |
| GAAUUUGUAUGAGAGCAUUTT against CYTH3 | 0.196 |
| CUGAGACCCUGUUGACUGATT against PGS1 | 1.36 (active) |
